Source: PubChem BioAssay
Tg IFNy HTS – blocks Toxoplasma gondii growth in the presence of IFN-gamma | Toxoplasma gondii growth in IFN-gamma-treated host cells; hits give low values | activity change, negative = inhibition, % (test concentration not listed) | 69,000 tested, 3.8% active; in the data active = activity change below about -70%, passing the limit was not always enough;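 also: host cells are HeLa cells infected with Toxoplasma gondii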
Starred values were filed as active, the others as inactive; ! = repeats disagree. Many of the other results were omitted from the sample, so hits are more common in it than they were.

For COc1ccccc1C(=O)Nc1ccc(-c2nc(Cn3cccn3)c(C)o2)cc1 the results were Tg IFNy HTS -25.1.
Screening c1ccc(Cc2nc3ccccc3[nH]2)cc1 returned Tg IFNy HTS -15.9.
`O=C1CC2C(CCN2C(=O)c2cccc(Cl)c2)N1CC1CC1` (centres undefined) gave Tg IFNy HTS -7.3.
Screening Cc1onc(-c2c(F)cccc2Cl)c1C1=NCCO1 returned Tg IFNy HTS 10.7.
`COc1cc(C(=O)Oc2cc(C)cc(C)c2)cc(OC)c1OC` gave Tg IFNy HTS -1.7.
For COCCN1CC(NCC(=O)Nc2cccc(C)c2C)CC1=O (centres undefined) the results were Tg IFNy HTS -1.8.
Screening COc1ccc(S(=O)(=O)NCc2nc(-c3ccccc3)oc2C)cc1 returned Tg IFNy HTS 19.6.
For O=C(c1ccc2c(c1)CCO2)N1CCOC(c2ccc(Cl)c(Cl)c2)C1 (centres undefined) the results were Tg IFNy HTS -20.4.
For C=C1SC(=Nc2cccc(OC)c2)N(C(=O)C(c2ccccc2)C2CCCC2)C1(C)C (centres undefined) the results were Tg IFNy HTS -90.2*.
For Cc1nc(-c2ccccc2)sc1C(=O)Oc1ccccc1N1CCOCC1 the results were Tg IFNy HTS -56.0.
Screening CCOc1ccccc1-c1nc(CN2CCc3c(sc4c3CCCC4)C2c2ccccc2)c(C)o1 (centres undefined) returned Tg IFNy HTS 84.5.
For O=c1c2ccccc2nnn1Cc1nc(Cc2ccccc2)n[nH]1 the results were Tg IFNy HTS -27.9.
Cc1nn2c(C3CCCN(C(=O)OC(C)(C)C)C3)ccnc2c1-c1cccs1 (centres undefined) was read as Tg IFNy HTS -77.0*.
`C[C@@H]1CN([C@@H](C)CO)C(=O)c2cc(NS(=O)(=O)c3cn(C)cn3)ccc2O[C@@H](C)CCCCO[C@@H]1CN(C)C(=O)Nc1ccc(C(F)(F)F)cc1` gave Tg IFNy HTS 45.5.
CC(C(=O)N1CCCn2nc(C(=O)Nc3ccccc3)cc2C1)n1cncn1 (centres undefined) was read as Tg IFNy HTS 109.6.
CCCc1ncc(-c2ccc(OCC)c(OCC)c2)[nH]1 was read as Tg IFNy HTS -3.7.
`Cc1oc(-c2ccc(NC(=O)c3ccc(Br)cc3)cc2)nc1Cn1cccn1` gave Tg IFNy HTS -52.7.
`O=C(Cc1ccc2c(c1)OCO2)N1CCC(c2nc(-c3ccsc3)cc(=O)[nH]2)CC1` gave Tg IFNy HTS -79.6*.
O=C(COc1ccc(-c2cnc3ccccc3n2)cc1)c1cccs1 was read as Tg IFNy HTS -85.4*.
`CCn1nnc(NC(=O)c2cccc3ccccc23)n1` gave Tg IFNy HTS 123.6.
For CCS(=O)(=O)N1Cc2[nH]nc(COCc3cccnc3)c2C1 the results were Tg IFNy HTS 5.8.
Cn1nc(C(F)(F)F)c2cc(C(=O)N3CC[C@H](O)[C@@H](O)C3)sc21 was read as Tg IFNy HTS -10.3.
Cc1nn2c(C3CNCCO3)ccnc2c1CN1CCOCC1 (centres undefined) was read as Tg IFNy HTS 20.0.
Screening COc1cccc(-c2nccn2-c2ccc(-c3n[nH]c(C)n3)cc2)c1OC returned Tg IFNy HTS -14.7.
Screening Cc1oc2cc(O)cc(O)c2c(=O)c1-c1ccccc1 returned Tg IFNy HTS 261.2.
For Cc1cc(-c2ccc3c(c2)OCCO3)cnc1N the results were Tg IFNy HTS 75.2.
Screening Cc1oc(-c2cccc(Cl)c2)nc1CSc1nc2c(=O)[nH]cnc2n1-c1ccccc1 returned Tg IFNy HTS -84.2*.
Screening COC(=O)c1cc2n(n1)CCN(Cc1cnn(-c3ccccc3)c1C)C2 returned Tg IFNy HTS 11.5.
`COC(=O)c1ccc(-c2nccn2C(Cc2ccco2)C(=O)O)cc1` (centres undefined) gave Tg IFNy HTS -36.2.
COCC(=O)N1CCC2(CC1)CC1(CCN(CC(C)C)CC1)C(=O)N2C was read as Tg IFNy HTS -48.9.
For O=C(CC1N=C2c3ccccc3N=C(SCc3cc(=O)n4ccccc4n3)N2C1=O)NCc1ccc2c(c1)OCO2 (centres undefined) the results were Tg IFNy HTS 25.0.
S=C(NCCCn1ccnc1)Nc1cc(Cl)ccc1Cl was read as Tg IFNy HTS 30.1.
`COc1ccc(CC(=O)N2CCC(Cc3ccccc3-c3ccccc3)(C(N)=O)CC2)cc1` gave Tg IFNy HTS 31.0.
Cc1ccc(S(=O)(=O)NCCC(c2ccccc2)c2ccco2)cc1 (centres undefined) was read as Tg IFNy HTS 1.2.
Screening Cc1ccc(F)c(NC(=O)Nc2ccc(-c3cccc4[nH]nc(N)c34)cc2)c1 returned Tg IFNy HTS -75.0*.
Cc1nc(-c2cc(S(=O)(=O)N3CCCCC3C)c(C)s2)sc1C (centres undefined) was read as Tg IFNy HTS -10.5.
Screening COc1ccccc1C1(O)CCN(CCCn2c3ccccc3c3ccccc32)CC1 returned Tg IFNy HTS -76.9*!.
`COc1ccc(CN2C[C@@H]3CCN(C(=O)c4ccn[nH]4)CC[C@H]3S2(=O)=O)cc1` gave Tg IFNy HTS -1.8.
For CC(Cc1ccc2c(c1)OCO2)CN(CCN1CCOCC1)Cc1cccnc1 (centres undefined) the results were Tg IFNy HTS -55.1.
Screening COC(=O)CC(=O)c1cnc(C)nc1C returned Tg IFNy HTS -29.4.
For O=C(NC(=O)c1csc(-c2ccc(C(F)(F)F)cc2Cl)n1)Nc1ccc(F)cc1 the results were Tg IFNy HTS -97.8*.
`O=C(CC1COCCN1)NCCc1ccc(Cl)cc1Cl` (centres undefined) gave Tg IFNy HTS -46.4.
COc1ccc(C(=O)Nc2ccc3nc(C)c(C)nc3c2)cc1OCc1ccccn1 was read as Tg IFNy HTS 10.6.
Screening Nc1ncnc2c1ncn2[C@H]1CC[C@@H](CO)O1 returned Tg IFNy HTS 10.5.
For Cc1nn(-c2ccccc2)nc1C(=O)Oc1ccc(Cl)cc1 the results were Tg IFNy HTS 46.1.
For CCSc1nnc(NC(=O)CN2CCc3[nH]nc(C(C)C)c3C2)s1 the results were Tg IFNy HTS 1.6.
Screening O=C(c1ccc(F)cc1F)N1CCC(c2nc3ccc(-c4cccnc4)cn3n2)CC1 returned Tg IFNy HTS -2.7.
`COc1ccc(-c2ccc(=O)[nH]n2)cc1` gave Tg IFNy HTS -114.9*.
`CCNC(=O)/C=C/c1cccc(Br)c1` gave Tg IFNy HTS 30.8.
Screening CCCN(CCC)S(=O)(=O)c1ccc(C(=O)NCCc2ccc(OC)c(OC)c2)cc1 returned Tg IFNy HTS -46.9.
Screening COc1nc(N)nc2c1ncn2[C@@H]1O[C@H](CO)[C@@H](O)[C@@H]1O returned Tg IFNy HTS 14.4.
For NC(=O)c1cc(-c2ccccc2)sc1NC(=O)c1cccs1 the results were Tg IFNy HTS -82.9*.
For Cc1ccc(-c2coc(-c3ccc(NC(=O)C4CCCCC4)cc3)n2)cc1 the results were Tg IFNy HTS 30.7.
Screening COc1ccccc1CNC(=O)COc1ccc2c(c1)C(=O)CC1(CCN(C(C)=O)CC1)O2 returned Tg IFNy HTS -18.2.
For CCOC(=O)N1CCC2(CC1)N=C(c1ccccc1O)CC(c1cc(Cl)ccc1O)N2 (centres undefined) the results were Tg IFNy HTS -36.3.
Screening COc1ccc2nc(Cl)c(CNCc3ccccc3F)c(N3CCOCC3)c2c1 returned Tg IFNy HTS -99.4*.
For CC(=O)N1CCCC[C@@H]2[C@H]1[C@@H](c1ccccc1)CCN2C(=O)Cn1cc(C)nn1 the results were Tg IFNy HTS 0.5.
For COc1cccc(-c2ccc3c(C4CCCN4C(=O)NC(C)C)nnn3c2)c1 (centres undefined) the results were Tg IFNy HTS 4.5.
